The text below walks through data of PubChem BioAssay (EPA / NIEHS).

Assay [1] in a line: ATG_TCF_b_cat_CIS: Attagene CIS-FACTORIAL HepG2 Assay for human T-Cell-Factor with beta-catenin (TCF/b-cat) (AID 2282965; active = hit-call score of the fitted dose curve at least 0.9, where 1 is the maximum; inactive = score below 0.9). To be noted: HepG2 TCF/beta-catenin cis-reporter transcription, actives raise or lower the signal. In short, it runs like this:
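Endogenous transcription factor activity is captured through cis-promoter reporter constructs transiently introduced into human HepG2 liver cells. Induced reporter mRNA is measured after 24 h and fitted bidirectionally relative to DMSO.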

The nature of assay [2]: ATG_TAL_CIS: Attagene CIS-FACTORIAL HepG2 Assay for human TAL Basal Promoter (AID 2282966; active = hit-call score of the fitted dose curve at least 0.9, where 1 is the maximum; inactive = score below 0.9;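 also: background control endpoint measuring basal TAL promoter reporter mRNA not a specific factor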). To be noted: HepG2 Attagene cis-factorial TAL promoter reporter; actives raise or lower the signal. Summed up: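 Steps: transfect HepG2 with multiple reporter transcription units; dose 24 h; isolate RNA, reverse-transcribe, PCR-amplify, label with 6-FAM, digest with HpaI; resolve by capillary electrophoresis. Bidirectional fitting against DMSO baseline.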

Assay [3] is described as follows: ATG_TGFb_CIS: Attagene CIS-FACTORIAL HepG2 Assay for human Transforming Growth Factor (TGF) (AID 2282967; active = hit-call score of the fitted dose curve at least 0.9, where 1 is the maximum; inactive = score below 0.9). The settings on record: HepG2 Attagene CIS TGFb reporter, mRNA transcription; actives raise or lower the signal. Summed up: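 HepG2 cells transiently transfected with cis-promoter-driven multiplexed reporter units; 24 h compound exposure. Reporter mRNA measured by RT-PCR, 6-FAM labeling, HpaI digestion and capillary electrophoresis; bidirectional fit versus DMSO baseline.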

The nature of assay [4]: ATG_VDRE_CIS: Attagene CIS-FACTORIAL HepG2 Assay for human Vitamin D Receptor Element (VDRE) (AID 2282968; active = hit-call score of the fitted dose curve at least 0.9, where 1 is the maximum; inactive = score below 0.9). To be noted: HepG2 VDRE cis-reporter transcription, actives raise or lower the signal. In short, it runs like this:
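In transiently transfected HepG2 liver cells, gain or loss of reporter mRNA after 24 h exposure is scored relative to DMSO, using fluorescence detection by capillary electrophoresis of RT-PCR products.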

The target of assay [5] is Nuclear receptor subfamily 1 group I member 3 (Homo sapiens) (UniProt Q14994). Kind of assay: ATG_CAR_TRANS: Attagene TRANS-FACTORIAL HepG2 Assay for human Constitutive Androstane Receptor (CAR) (AID 2282969).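 Also: activators raise reporter mRNA above DMSO so AC50 marks induction.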 The settings on record: HepG2 Attagene TRANS-FACTORIAL CAR reporter. Summed up: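 Readout is reporter mRNA induction, quantified by fluorescent primer extension and capillary electrophoresis after RT-PCR. Cells were HepG2 transiently carrying chimeric NR-Gal4 constructs with GAL4-UAS reporters, treated for 24 h; activity scored upward from DMSO.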

Assay [6] addresses Estrogen receptor (Homo sapiens) (UniProt P03372). Kind of assay: ATG_ERa_TRANS: Attagene TRANS-FACTORIAL HepG2 Assay for human Estrogen Receptor alpha (ERa) (AID 2282970). The settings on record: HepG2 Attagene TRANS ERa GAL4 reporter, mRNA. Summed up:
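Multiplexed cell-based reporter format in HepG2: chimeric ERa-Gal4 protein drives GAL4-UAS reporter transcription. Fluorescent reporter mRNA quantified by capillary electrophoresis 24 hours after dosing; endpoint fitted as signal gain against DMSO.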

Assay [7] deals with X-box-binding protein 1 (Homo sapiens) (UniProt P17861). The experiment in a line: ATG_Xbp1_CIS: Attagene CIS-FACTORIAL HepG2 Assay for human X-box Binding Protein 1 (XBP1) (AID 2282972; active = hit-call score of the fitted dose curve at least 0.9, where 1 is the maximum; inactive = score below 0.9). To be noted: HepG2 XBP1 cis-element reporter, Attagene multiplex; actives raise or lower the signal. Summed up:
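HepG2 cells transiently transfected with cis-regulated multiple reporter transcription units; endogenous transcription factor activity measured 24 hours after chemical dosing. Reporter mRNA quantified by RT-PCR, 6-FAM primer extension, HpaI digestion and capillary electrophoresis; bidirectional fitting versus DMSO.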

The nature of assay [8]: ATG_M_19_TRANS: Attagene TRANS-FACTORIAL HepG2 Assay for M19 Transcription Factor (Internal Marker) (AID 2282974). To be noted: HepG2 Attagene TRANS-FACTORIAL M19 internal marker reporter. In short, it runs like this: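 Measured here: internal-marker reporter transcript from HepG2 cells transfected with MRTUs, harvested at 24 h. cDNA PCR products were 6-FAM labelled by primer extension, cut with HpaI for 2 h at 37 C, and resolved by CE.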

Assay [9] has as its target Bile acid receptor (Homo sapiens) (UniProt Q96RI1). The experiment in a line: ATG_FXR_TRANS: Attagene TRANS-FACTORIAL HepG2 Assay for Farnesoid X Receptor (FXR) (AID 2282979).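 Also: hits raise reporter mRNA above DMSO so AC50 marks FXR activation.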 To be noted: HepG2 Attagene TRANS FXR-GAL4 reporter transcription. In short, it runs like this:
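After 24 h chemical treatment of transfected HepG2 cells, GAL4-UAS reporter transcripts driven by an exogenous FXR-GAL4 fusion were measured by RT-PCR and capillary electrophoresis. Increases over DMSO were fitted.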

The target of assay [10] is Oxysterols receptor LXR-beta (Homo sapiens) (UniProt P55055). The experiment in a line: ATG_LXRb_TRANS: Attagene TRANS-FACTORIAL HepG2 Assay for human Liver X Receptor beta (LXRb) (AID 2282981). To be noted: HepG2 Attagene TRANS GAL4-LXRb reporter, mRNA. Summed up:
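Cells: HepG2, transiently transfected with GAL4-UAS reporter units plus LXRb-Gal4 fusion. Treatment: 24 h. Detection: reporter mRNA by RT-PCR, 6-FAM labelling, HpaI digestion, capillary electrophoresis.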

Assay [11] in a line: ATG_M_32_TRANS: Attagene TRANS-FACTORIAL HepG2 Assay for M32 Transcription Factor (Internal Marker) (AID 2282984).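 Also: transcript level of a background control reporter unit measured by RT-PCR and capillary electrophoresis.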 To be noted: HepG2 Attagene TRANS M32 internal marker reporter. Summed up: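 Using transiently transfected HepG2 cells exposed to test chemicals for 24 h, reporter transcripts are converted to labelled cDNA fragments and quantified by capillary electrophoresis. DMSO defines the activity baseline.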

Assay [12] has as its target Nuclear receptor subfamily 4 group A member 2 (Homo sapiens) (UniProt P43354). The experiment in a line: ATG_NURR1_TRANS: Attagene TRANS-FACTORIAL HepG2 Assay for human Nuclear Receptor Related Protein 1 (NURR1) (AID 2282985). The settings on record: HepG2 Attagene TRANS reporter, mRNA readout. In short, it runs like this: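 Cells: HepG2, transiently transfected. Exposure: 24 h. Detection: fluorescence of labelled RT-PCR products separated by capillary electrophoresis; upward fit versus DMSO.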

Assay [13] has as its target Transcriptional activator Myb (Homo sapiens) (UniProt P10242). The experiment in a line: ATG_Myb_CIS: Attagene CIS-FACTORIAL HepG2 Assay for human Myeloblastosis (Myb) Proto-Oncogene Transcription Factor (AID 2282986; active = hit-call score of the fitted dose curve at least 0.9, where 1 is the maximum; inactive = score below 0.9). To be noted: HepG2 Attagene CIS-FACTORIAL Myb reporter transcription; actives raise or lower the signal. In short, it runs like this:
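Fluorescence signals from capillary electrophoresis of RT-PCR-amplified reporter cDNA give the read-out. Cells: HepG2 transfected with multiple cis-regulated reporter units. Exposure lasts 24 hours; DMSO defines baseline for gain or loss of signal.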

In assay [14] the target is Nuclear respiratory factor 1 (Homo sapiens) (UniProt Q16656). The experiment in a line: ATG_NRF1_CIS: Attagene CIS-FACTORIAL HepG2 Assay for human Nuclear Respiratory Factor 1 (NRF1) Orphan Gene (AID 2282987; active = hit-call score of the fitted dose curve at least 0.9, where 1 is the maximum; inactive = score below 0.9). To be noted: HepG2 NRF1 cis-element reporter, Attagene multiplex; actives raise or lower the signal. In short, it runs like this:
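Transcriptional reporter readout, one component of a 52-endpoint multiplexed HepG2 panel. Exposure 24 h; mRNA detected via RT-PCR and fluorescent capillary electrophoresis; fitting in both directions against DMSO.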

Assay [15] concerns the target Steroid hormone receptor ERR1 (Homo sapiens) (UniProt P11474). Kind of assay: ATG_ERRa_TRANS: Attagene TRANS-FACTORIAL HepG2 Assay for human Estrogen-Related Receptor alpha (ERRa) (AID 2282971). The settings on record: HepG2 Attagene TRANS reporter, ERRa transactivation. In short, it runs like this:
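Signal gain relative to DMSO for an ERRa-Gal4 chimeric receptor, read as reporter mRNA by RT-PCR/capillary electrophoresis. Human HepG2 liver cells, transient multiplex reporter transfection, 24 h chemical exposure.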

Assay [16] in a line: ATG_GAL4_TRANS: Attagene TRANS-FACTORIAL HepG2 Assay for GAL4 (Internal Marker) (AID 2282976). To be noted: HepG2 Attagene TRANS GAL4 internal marker reporter. Summed up: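 Liver HepG2 line bearing multiplexed GAL4-UAS reporter constructs; 24 h chemical treatment. Transcripts were quantified as fluorescent fragments on capillary electrophoresis after RT-PCR and HpaI cut, with activity fitted upward from DMSO.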

The target in assay [17] is Estrogen-related receptor gamma (Homo sapiens) (UniProt P62508). The experiment in a line: ATG_ERRg_TRANS: Attagene TRANS-FACTORIAL HepG2 Assay for human Estrogen-Related Receptor gamma (ERRg) (AID 2282977).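 Also: hits increase reporter signal over DMSO so potencies reflect activators.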 The settings on record: HepG2 Attagene TRANS reporter, ERRg transactivation. In short, it runs like this: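 HepG2 cells transiently transfected with multiplexed GAL4-UAS reporter units and chimeric NR-Gal4 constructs were exposed to test chemicals for 24 h. Reporter mRNA was measured by RT-PCR, 6-FAM primer extension, HpaI digestion and capillary electrophoresis; gain-of-signal versus DMSO.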
Chain of Estrogen-related receptor gamma (Homo sapiens) (P62508 whole entry, looked up, the tested form may be a part): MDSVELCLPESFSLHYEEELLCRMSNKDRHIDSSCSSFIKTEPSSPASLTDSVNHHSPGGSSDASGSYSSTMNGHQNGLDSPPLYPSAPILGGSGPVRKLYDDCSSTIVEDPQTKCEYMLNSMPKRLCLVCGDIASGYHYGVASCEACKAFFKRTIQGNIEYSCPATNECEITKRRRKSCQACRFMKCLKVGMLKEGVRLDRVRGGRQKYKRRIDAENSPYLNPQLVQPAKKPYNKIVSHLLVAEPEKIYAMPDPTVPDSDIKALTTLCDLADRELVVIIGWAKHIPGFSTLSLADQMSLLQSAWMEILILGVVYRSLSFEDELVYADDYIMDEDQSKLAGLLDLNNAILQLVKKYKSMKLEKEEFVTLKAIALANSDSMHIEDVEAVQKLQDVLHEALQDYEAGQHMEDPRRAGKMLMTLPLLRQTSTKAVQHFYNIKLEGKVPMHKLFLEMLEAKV

Assay [18] concerns the target Hepatocyte nuclear factor 4-alpha (Homo sapiens) (UniProt P41235). The experiment in a line: ATG_HNF4a_TRANS: Attagene TRANS-FACTORIAL HepG2 Assay for human Hepatocyte Nuclear Factor 4 alpha (HNF4a) (AID 2282982). The settings on record: HepG2 HNF4a transactivation reporter, mRNA readout. In short, it runs like this:
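Transfected HepG2 reporter cells are dosed for 24 h; reporter RNA is reverse-transcribed, amplified, fluorescently labelled and HpaI-digested before CE sizing. Positive-direction fit against DMSO.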

A short description of assay [19]: ATG_M_06_TRANS: Attagene TRANS-FACTORIAL HepG2 Assay for M06 Transcription Factor (Internal Marker) (AID 2282983).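 Also: reporter transcript level by RT-PCR then capillary electrophoresis fluorescence.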 To be noted: HepG2 Attagene TRANS M06 internal marker reporter. Summed up: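 Internal-marker background readout from a multiplexed TRANS reporter system in HepG2; 24 h dosing; mRNA induction quantified by RT-PCR plus capillary electrophoresis fluorescence; DMSO as negative control and baseline.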

Values joined by “and” are separate entries in the source; they are usually repeats but may differ in a detail not shown here. Equal values may be shown once. Inconclusive results are not listed. Some compounds were tested as several samples or in several runs, with calls that do not always agree. Active and inactive are the calls of the source. The calls were made as follows, unless noted: active = hit-call score of the fitted dose curve at least 0.9, where 1 is the maximum; inconclusive = response in the unintended direction; inactive = score below 0.9.

Chain of Estrogen receptor (Homo sapiens) (P03372 whole entry, looked up, the tested form may be a part): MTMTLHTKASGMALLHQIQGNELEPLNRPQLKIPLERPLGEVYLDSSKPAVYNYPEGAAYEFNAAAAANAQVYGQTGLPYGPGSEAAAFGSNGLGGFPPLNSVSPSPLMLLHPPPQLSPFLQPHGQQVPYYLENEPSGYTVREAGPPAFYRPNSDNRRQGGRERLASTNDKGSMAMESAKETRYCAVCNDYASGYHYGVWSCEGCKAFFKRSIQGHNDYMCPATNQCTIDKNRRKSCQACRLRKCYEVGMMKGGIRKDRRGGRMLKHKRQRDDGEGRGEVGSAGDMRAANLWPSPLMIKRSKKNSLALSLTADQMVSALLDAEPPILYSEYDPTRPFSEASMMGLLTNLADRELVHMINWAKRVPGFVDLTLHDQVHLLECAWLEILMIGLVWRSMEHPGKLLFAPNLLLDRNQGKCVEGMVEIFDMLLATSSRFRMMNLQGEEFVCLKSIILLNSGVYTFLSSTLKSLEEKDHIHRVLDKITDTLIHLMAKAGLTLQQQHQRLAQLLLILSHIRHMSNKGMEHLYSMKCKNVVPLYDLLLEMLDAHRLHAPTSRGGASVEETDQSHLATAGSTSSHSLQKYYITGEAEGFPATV
Chain of Steroid hormone receptor ERR1 (Homo sapiens) (P11474 whole entry, looked up, the tested form may be a part): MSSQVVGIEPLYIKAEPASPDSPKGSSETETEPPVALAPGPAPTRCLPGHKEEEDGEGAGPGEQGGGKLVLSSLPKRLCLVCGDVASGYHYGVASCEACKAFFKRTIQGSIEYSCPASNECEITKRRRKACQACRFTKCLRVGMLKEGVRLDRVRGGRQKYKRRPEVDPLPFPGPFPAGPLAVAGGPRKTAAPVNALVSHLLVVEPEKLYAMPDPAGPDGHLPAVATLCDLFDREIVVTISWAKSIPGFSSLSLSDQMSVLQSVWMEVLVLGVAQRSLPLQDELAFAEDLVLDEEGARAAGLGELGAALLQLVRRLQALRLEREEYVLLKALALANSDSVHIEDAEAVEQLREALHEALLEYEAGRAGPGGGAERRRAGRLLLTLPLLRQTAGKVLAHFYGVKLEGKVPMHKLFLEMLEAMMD
Chain of Transcriptional activator Myb (Homo sapiens) (P10242 whole entry, looked up): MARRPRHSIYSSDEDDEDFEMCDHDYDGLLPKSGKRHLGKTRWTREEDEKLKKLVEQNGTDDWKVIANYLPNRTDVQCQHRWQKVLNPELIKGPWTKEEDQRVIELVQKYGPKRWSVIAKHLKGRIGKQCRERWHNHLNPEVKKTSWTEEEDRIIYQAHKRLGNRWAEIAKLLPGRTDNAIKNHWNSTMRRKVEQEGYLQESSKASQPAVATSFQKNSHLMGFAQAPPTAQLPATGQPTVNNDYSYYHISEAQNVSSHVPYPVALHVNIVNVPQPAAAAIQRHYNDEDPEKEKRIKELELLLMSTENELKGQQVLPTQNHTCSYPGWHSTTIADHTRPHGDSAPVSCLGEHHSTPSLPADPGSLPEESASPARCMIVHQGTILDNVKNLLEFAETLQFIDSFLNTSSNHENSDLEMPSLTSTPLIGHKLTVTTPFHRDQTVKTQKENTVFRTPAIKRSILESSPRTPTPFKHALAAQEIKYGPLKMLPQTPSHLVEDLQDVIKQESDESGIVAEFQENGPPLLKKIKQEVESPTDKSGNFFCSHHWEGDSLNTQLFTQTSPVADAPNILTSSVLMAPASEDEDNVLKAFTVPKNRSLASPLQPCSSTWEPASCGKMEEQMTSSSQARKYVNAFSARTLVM
Chain of Nuclear receptor subfamily 4 group A member 2 (Homo sapiens) (P43354 whole entry, looked up): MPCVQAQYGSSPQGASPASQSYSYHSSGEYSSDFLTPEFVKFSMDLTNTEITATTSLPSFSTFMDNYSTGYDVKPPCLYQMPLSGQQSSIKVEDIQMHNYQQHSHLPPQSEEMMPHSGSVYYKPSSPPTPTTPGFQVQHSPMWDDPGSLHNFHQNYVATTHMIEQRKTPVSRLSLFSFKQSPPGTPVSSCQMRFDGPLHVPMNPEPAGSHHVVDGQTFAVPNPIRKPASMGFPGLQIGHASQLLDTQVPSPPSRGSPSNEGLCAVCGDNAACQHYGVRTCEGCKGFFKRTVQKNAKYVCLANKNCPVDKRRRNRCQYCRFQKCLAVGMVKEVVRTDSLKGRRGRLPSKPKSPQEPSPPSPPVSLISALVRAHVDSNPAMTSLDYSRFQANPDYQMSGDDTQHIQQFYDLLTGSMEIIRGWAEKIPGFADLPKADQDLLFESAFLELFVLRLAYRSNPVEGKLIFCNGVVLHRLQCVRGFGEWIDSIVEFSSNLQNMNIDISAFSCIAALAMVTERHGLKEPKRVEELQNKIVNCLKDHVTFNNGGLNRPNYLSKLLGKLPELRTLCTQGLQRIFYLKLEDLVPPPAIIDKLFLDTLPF
Chain of Oxysterols receptor LXR-beta (Homo sapiens) (P55055 whole entry, looked up, the tested form may be a part): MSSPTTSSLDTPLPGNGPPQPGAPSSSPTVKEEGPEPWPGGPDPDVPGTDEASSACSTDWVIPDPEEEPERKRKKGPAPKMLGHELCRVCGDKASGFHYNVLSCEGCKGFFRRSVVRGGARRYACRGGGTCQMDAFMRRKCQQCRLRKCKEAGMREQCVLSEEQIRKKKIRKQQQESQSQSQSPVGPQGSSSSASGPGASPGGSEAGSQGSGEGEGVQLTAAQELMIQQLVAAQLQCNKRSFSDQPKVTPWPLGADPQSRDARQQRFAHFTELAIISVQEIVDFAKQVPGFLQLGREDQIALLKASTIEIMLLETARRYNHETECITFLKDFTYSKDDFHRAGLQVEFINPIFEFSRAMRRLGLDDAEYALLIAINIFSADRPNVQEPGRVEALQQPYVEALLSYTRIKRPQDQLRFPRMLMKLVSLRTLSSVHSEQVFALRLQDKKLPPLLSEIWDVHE
Chain of Hepatocyte nuclear factor 4-alpha (Homo sapiens) (P41235 whole entry, looked up): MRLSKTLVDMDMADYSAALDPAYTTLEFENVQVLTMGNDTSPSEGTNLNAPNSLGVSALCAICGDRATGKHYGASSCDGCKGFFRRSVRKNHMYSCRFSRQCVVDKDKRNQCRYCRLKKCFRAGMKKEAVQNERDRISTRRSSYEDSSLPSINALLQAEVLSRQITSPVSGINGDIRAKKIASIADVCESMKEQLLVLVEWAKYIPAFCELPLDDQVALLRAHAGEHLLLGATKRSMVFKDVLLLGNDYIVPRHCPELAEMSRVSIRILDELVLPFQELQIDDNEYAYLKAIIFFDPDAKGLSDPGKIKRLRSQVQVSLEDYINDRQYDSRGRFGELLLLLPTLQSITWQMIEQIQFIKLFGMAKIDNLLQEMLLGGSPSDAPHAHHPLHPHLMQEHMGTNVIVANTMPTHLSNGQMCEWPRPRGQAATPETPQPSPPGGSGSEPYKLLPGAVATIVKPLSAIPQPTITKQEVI
Chain of X-box-binding protein 1 (Homo sapiens) (P17861 whole entry, looked up): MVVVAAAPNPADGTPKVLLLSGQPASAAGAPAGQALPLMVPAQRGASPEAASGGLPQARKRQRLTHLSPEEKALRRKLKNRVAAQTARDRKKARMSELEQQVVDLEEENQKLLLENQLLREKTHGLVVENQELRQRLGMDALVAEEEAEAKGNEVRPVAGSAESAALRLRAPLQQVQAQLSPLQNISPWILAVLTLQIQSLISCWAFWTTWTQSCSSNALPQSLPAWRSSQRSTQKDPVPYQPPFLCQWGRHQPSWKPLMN
Chain of Nuclear respiratory factor 1 (Homo sapiens) (Q16656 whole entry, looked up): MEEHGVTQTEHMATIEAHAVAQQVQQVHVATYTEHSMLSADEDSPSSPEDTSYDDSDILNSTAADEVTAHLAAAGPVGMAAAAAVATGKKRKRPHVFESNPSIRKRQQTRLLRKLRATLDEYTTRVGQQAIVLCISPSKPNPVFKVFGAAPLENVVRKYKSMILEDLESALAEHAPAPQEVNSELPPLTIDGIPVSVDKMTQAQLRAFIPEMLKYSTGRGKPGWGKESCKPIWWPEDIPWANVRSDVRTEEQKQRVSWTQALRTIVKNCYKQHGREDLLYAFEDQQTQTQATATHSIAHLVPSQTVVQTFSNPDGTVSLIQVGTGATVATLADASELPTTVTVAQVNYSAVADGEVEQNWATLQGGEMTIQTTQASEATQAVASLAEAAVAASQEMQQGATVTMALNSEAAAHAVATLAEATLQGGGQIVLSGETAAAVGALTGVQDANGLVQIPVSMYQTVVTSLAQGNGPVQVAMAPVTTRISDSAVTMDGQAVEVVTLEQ
Chain of Bile acid receptor (Homo sapiens) (Q96RI1 whole entry, looked up, the tested form may be a part): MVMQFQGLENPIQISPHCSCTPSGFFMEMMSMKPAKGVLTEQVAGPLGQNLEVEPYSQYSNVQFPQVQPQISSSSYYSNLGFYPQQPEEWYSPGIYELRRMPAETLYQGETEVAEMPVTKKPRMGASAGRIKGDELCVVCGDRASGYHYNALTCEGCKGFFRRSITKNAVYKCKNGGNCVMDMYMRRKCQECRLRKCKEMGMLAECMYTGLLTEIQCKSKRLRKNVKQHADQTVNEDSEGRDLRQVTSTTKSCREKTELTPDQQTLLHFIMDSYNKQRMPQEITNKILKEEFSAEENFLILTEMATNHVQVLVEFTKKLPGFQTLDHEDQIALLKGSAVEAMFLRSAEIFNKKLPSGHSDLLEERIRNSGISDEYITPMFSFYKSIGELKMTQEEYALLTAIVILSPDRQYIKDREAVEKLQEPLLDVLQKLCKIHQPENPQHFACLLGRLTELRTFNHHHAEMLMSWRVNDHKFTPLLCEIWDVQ

In the case of `CCCCCCCCCCCCc1ccccc1S(=O)(=O)O`, the call in [1], in [2], in [3], in assay [4], in [5] and in assay [6] was inactive. Further, the molecule was called inactive in assay [7], in [8], in assay [9], in assay [10], in assay [11] and in [12]. The molecule was called inactive in [13] and in [14].

By AC50 is commonly meant the concentration giving half of the maximal activity seen. As for `O=C(O)c1ccccc1C(c1ccc(O)cc1)c1ccc(O)cc1`, the AC50 in assay [1] is 166 µM (active). For the same molecule, the result in assay [1], in assay [2], in assay [15], in assay [7], in assay [8] and in assay [16] was inactive. Moreover, the call in assay [17], in assay [10], in assay [18], in [19], in assay [11] and in [12] was inactive. Besides, the call in assay [13] and in [14] was inactive.

`ClC1=C(Cl)C(Cl)(Cl)C(Cl)=C1Cl`: the half-maximal activity concentration (AC50) in [1] is 15.4 µM (active); in [2], 15 µM (active); in [4], 14.7 µM (active) and 7.29 µM (active); in assay [6], 15.1 µM (active) and 11.1 µM (active); in [7] it was 13.4 µM (active) and 7.05 µM (active); in assay [13] it was 13.6 µM (active). Also, in assay [14], the half-maximal activity concentration (AC50) was 14 µM (active) and 9.06 µM (active). In addition, the molecule was classed as inactive in [1], in assay [2], in [8], in [10], in assay [18] and in assay [19]. For the same molecule, the call in [11], in [12] and in assay [13] was inactive.

On to `CCC(=C(c1ccc(O)cc1)c1ccc(OCCN(C)C)cc1)c1ccccc1`, for which the AC50 in assay [1] is 3.39 µM (active); in assay [2], 10.4 µM (active); in assay [4], 3.53 µM (active) and 7.1 µM (active) and 2.37 µM (active); in [7], 11.2 µM (active) and 2.37 µM (active); in assay [13], 11.3 µM (active). The outcome in assay [1], in assay [2], in assay [4], in assay [5], in assay [15] and in assay [7] was inactive. The outcome in assay [8], in assay [16], in assay [17], in [9], in [10] and in assay [18] was inactive. In addition, the result in assay [19], in assay [11], in assay [12], in assay [13] and in assay [14] was inactive.
